HIF-2a inh: HIF-2a reporter inhibitors, primary screen, luminescence, 786-0 RCC cells. 786-0 RCC cells HIF-2a reporter, luciferase luminescence, overnight. inhibition, % at 18.8 µM. actives 0.72% (n = 360,000). AID 624352, 2012;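 active = inhibition of the luminescence signal of 40% or more relative to plate controls, in a single-dose primary screen at 18.75 µM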
TRAIL sens C8: viability loss with TRAIL in NB7+C8 cells, primary screen, TRAIL sensitizer project, cell-based, ATPlite luminescence; inhibition (viability loss, TRAIL sensitization), % at 10 µM; actives 1% (n = 360,000); AID 624354, 2012;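 active = compounds causing at least 50% loss of cell viability in the single-dose screen, relative to plate controls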
Peg3 promoter: Peg3 promoter-driven luciferase inhibitors, primary screen, cell-based, HeLa, luciferase luminescence; HeLa PEG-Prom luciferase reporter, overnight; inhibition, % at 20 µM; actives 1.7% (n = 360,000);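 active = inhibition of at least 50% at 20 µM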
PPC-1+TRAIL kill: compounds killing PPC-1 cancer cells with TRAIL present, primary screen, TRAIL potentiator project, ATPLite luminescence, uHTS; PPC-1 cells + TRAIL, ATPLite viability luminescence; cell killing (% activity), % at 4 µM or 5 µM; actives 0.41% (n = 220,000);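 active = cell killing above 50% in the first pass at 4 µM, then a duplicate retest at 5 µM averaging 50% or more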;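 note: plate controls were cells with TRAIL plus DMSO for no effect and medium-only wells lacking cells for full effect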
CF NFkB inh: inhibitors of PAF-induced NF-kB signaling, primary screen, cell-based, GFP fluorescence, uHTS; KKLEB NF-kB-GFP reporter, GFP fluorescence overnight; inhibition, % at 5 µM; actives 0.86% (n = 360,000);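 active = at least 50% inhibition at 5 µM, scaled per plate between neutral and stimulator controls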;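 note: PAF is a Pseudomonas aeruginosa culture filtrate used as stimulus; plate controls were PAF-stimulated DMSO wells for no effect and unstimulated DMSO wells for full effect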
KKLEB cytotox: cytotoxicity in KKLEB CF airway cells, primary screen, cytotoxicity control for CF NF-kB inhibitor project, cell-based, uHTS, fluorescence assay plates; actives 0.36% (n = 360,000); activity change (cytotoxicity), % at 5 µM; KKLEB CF airway cells viability, ATPlite luminescence, overnight; stronger effect = lower value; cells stimulated with P. aeruginosa culture filtrate;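 active = corrected activity change at or below -50% at 5 µM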
* = called active by the depositor; nt = not tested or not shown. Hits are enriched below; roughly 3.1% of the tested compounds scored in any of these assays.

SMILES | HIF-2a inh | TRAIL sens C8 | Peg3 promoter | PPC-1+TRAIL kill | CF NFkB inh | KKLEB cytotox
O=[N+]([O-])c1ccc(N(CCO)CCO)c2c1no[n+]2[O-] | 51* | 42 | 99* | nt | 0 | -44
O=C1NC(=O)N(c2ccccc2)C(=O)/C1=C/C=C/c1ccco1 | 30 | 0 | 36 | 24 | -2 | 5
O=C1NC(=O)C(=Cc2ccc(-c3ccc(F)cc3O)o2)C(=O)N1 | 48* | 3 | 9 | nt | 39 | -5
CCCCCCCCCOc1ccc2[nH]cc(CCN)c2c1 | nt | nt | nt | 61* | nt | nt
COc1cccc2cc(-c3cc(=O)oc4ccc(OC(=O)N(C)C)cc34)oc12 | -1 | 9 | 23 | nt | -26 | 1
C=CCN1C(=O)NC(=O)/C(=C/C=C/c2ccccc2)C1=O | 16 | 20 | 24 | 27 | -14 | 0
Cc1ccc(OCCOc2cccc(C=C3C(=O)NC(=O)NC3=O)c2)c(C)c1 | 55* | 17 | -58 | nt | -7 | 2
CCN1/C(=C/C=C/C2=[N+](CC)c3ccccc3C2(C)C)C(C)(C)c2ccccc21 | 39* | 71* | 96* | nt | -85 | -42
COc1cc2c(cc1OC)C13CCN4CC5=CCOC6CC(=O)N2C1C6C5C3C4 (stereo not given) (tested in a mixture with another compound) | 12 | 3 | 5 | nt | 4 | -6
CC(C)N(C(=O)CCl)c1ccccc1 | -3 | 91* | -6 | nt | 8 | 0
COc1ccc(CC(C)NC2CCCCCC2)cc1 (stereo not given) | -2 | 5 | 14 | nt | -17 | 3
CC1=CC(C)CC(C)OC(=O)CC(c2ccc(O)cc2)NC(=O)C(Cc2c(Br)[nH]c3ccccc23)N(C)C(=O)C(C)NC(=O)C(C)C1 (stereo not given) | 24 | 46 | 76* | nt | 91* | -81*
CCOC(=O)C(=CNc1ccc(C(O)(C(=O)OCC)C(F)(F)F)cc1C)C(=O)OCC (stereo not given) | 28 | 73* | 27 | 10 | 9 | -14
O=c1[nH]c2ccccc2n1C1CCN(C(c2nnnn2C2CCCC2)C2CC2)CC1 (stereo not given) | -11 | -3 | 11 | nt | 12 | 6
CCC(c1nnnn1-c1ccc2c(c1)OCCO2)N1CCC2(CC1)C(=O)NCN2c1ccccc1 (stereo not given) | 9 | -4 | 12 | nt | 14 | -41
Cc1cccc(N2C(=O)NC(=O)/C(=C\C=C\c3ccco3)C2=O)c1 | 39 | 12 | 45 | 3 | 88* | -9
CN1CCN(CCOC2c3ccccc3CSc3ccc(Cl)cc32)CC1 (stereo not given) | -4 | 3 | 25 | 15 | 28 | -14
Fc1cccc(C2NCCc3[nH]cnc32)c1 (stereo not given) | 17 | -11 | 28 | 12 | 2 | 2
CN1/C(=C\C=Nc2ccccc2)C(C)(C)c2ccccc21 | 3 | 3 | 1 | 13 | -18 | -13
O=c1[nH]c2ccccc2n1C1CCN(C(c2cccc3ccccc23)c2nnnn2-c2ccc3c(c2)OCCO3)CC1 (stereo not given) | -19 | 19 | 71* | nt | 84* | -85*
OC(c1cccc(Cl)c1)(c1cccc(Cl)c1)C1CN2CCC1CC2 (stereo not given) | 11 | -3 | 96* | 26 | 18 | -10
O=c1[nH]c2ccccc2n1C1CCN(C(c2nnnn2Cc2ccccc2)C2CC2)CC1 (stereo not given) | -25 | -6 | 76* | nt | 86* | -79*
C[C@]12CCC3C(CC[C@H]4C[C@@H](O)CC[C@]34C)C1CC[C@@H]2OC(=O)[C@H](N)CCCCN (stereo not given in full) | 17 | 5 | 87* | nt | 17 | -11
NNC(N)=O | -1 | 0 | -2 | nt | -7 | 2
CCOC(=O)[C@]12Cc3cc(Cl)ccc3[C@H]1N(C1CCCCC1)C(=O)c1cc(OC)ccc12 | 89* | 96* | nt | nt | nt | nt
SMILES | HIF-2a inh | TRAIL sens C8 | Peg3 promoter | PPC-1+TRAIL kill | CF NFkB inh | KKLEB cytotox
O=c1[nH]c2ccccc2n1C1CCN(C(c2cccs2)c2nnnn2Cc2ccccc2)CC1 (stereo not given) | 0 | 31 | 78* | nt | 86* | -79*
CNC(=O)Oc1cccc(-c2cn3cc(Cl)ccc3n2)c1 | -14 | 80* | -17 | 86* | -21 | -10
CCOP(=O)(/C=C(\Cl)c1ccccc1)C(O)c1ccc(F)cc1 (stereo not given) | 15 | -22 | 10 | nt | 2 | 6
O=C1NC(=O)N(CCc2ccc(F)cc2)C(=O)/C1=C\C=C\c1ccccc1 | 11 | -1 | 34 | 17 | 89* | -48
C=CCCC1(C2=CCCCC2)C(=O)NC(=O)NC1=O | 11 | -17 | -17 | nt | 2 | 8
Cn1c(O)c(C=Nc2ccc(F)cc2)c(=O)[nH]c1=O | 7 | -4 | 74* | nt | -11 | 13
O=C1NC(=O)N(Cc2ccccc2Cl)C(=O)/C1=C/c1cccs1 | 50* | -7 | 60* | 21 | 43 | -11
CC(C)(O)/C=C/C(=O)C(C)(O)C1C(O)CC2(C)C3CC=C4C(C=C(O)C(=O)C4(C)C)C3(C)C(=O)CC12C (stereo not given) | 91* | 62* | 99* | nt | 86* | -62*
Cc1ccc(N2C(=O)NC(=O)/C(=C\C=C\c3ccco3)C2=O)cc1C | 76* | 4 | 76* | 18 | 80* | -38
CC1N=C(c2ccccc2)c2cc(Br)ccc2NC1=O (stereo not given) | 10 | -1 | 14 | nt | 6 | -16
CC(=O)OC(C)(C)/C=C/C(=O)[C@](C)(O)C1[C@H](O)C[C@@]2(C)C3CC=C4C(C[C@H](O)C(=O)C4(C)C)[C@]3(C)C(=O)C[C@]12C (stereo not given in full) | 72* | 41 | 104* | nt | 84* | -89*
CN(C)c1ccc(/C=C/C=C2/C(=O)NC(=O)N(c3ccccc3)C2=O)cc1 | 3 | 26 | 103* | 2 | 70* | -27
Cc1cccc(C)c1-n1nnnc1C(c1cccs1)N1CCC(n2c(=O)[nH]c3ccccc32)CC1 (stereo not given) | 9 | -2 | 29 | nt | 0 | -8
S=P1(Oc2ccccc2)Nc2ccccc2N1 | -17 | 7 | -1 | nt | 5 | -2
